The results in this text go back to PubChem BioAssay (Tox21).

Results filed as inconclusive are left out. Active and inactive are the calls of the source. Unless noted, the call rests on the fitted dose curve; in most records, active means well fitted curve in the direction sought with a large enough effect in the repeat runs; inconclusive means weak or mixed curves; inactive means no such curve, though single readings can be large; an effect the other way counts as inactive or inconclusive.

Assay [1] can be described thus: qHTS assay to identify aromatase inhibitors - cell viability counter screen (AID 743084).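 Further: cells stimulated with testosterone during compound exposure; nearly all actives have a fitted effect of over 55% in size.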 Further: potency means the concentration at half of the fitted maximal effect. Background: Quantitative high-throughput screening tests each substance at several concentrations.
Assay [2] addresses Aryl hydrocarbon receptor (Homo sapiens) (UniProt P35869). Description: qHTS assay to identify small molecule that activate the aryl hydrocarbon receptor (AhR) signaling pathway (AID 743085). Further: nearly all actives have a fitted effect of over 15% in size. Further: potency means the concentration at half of the fitted maximal effect.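 On activation: HG2L7.5c1 human HepG2 liver cells with stably integrated DRE-driven firefly reporter; series mostly up to about 70 µM.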 The essentials:
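Cell line HG2L7.5c1 (human hepatoma, 20× DRE-luc). Plated, 5 h 37C, compound/DMSO added, 24 h 37C. CellTiter-Fluor 30 min 37C → fluorescence; then ONE-Glo 30 min RT → luminescence.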

Assay [3] is described as follows: qHTS assay to identify small molecule that activate the aryl hydrocarbon receptor (AhR) signaling pathway - cell viability counter screen (AID 743086). Further: nearly all actives have a fitted effect of over 45% in size. Further: potency means the concentration at half of the fitted maximal effect. The essentials:
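HepG2-AhR-luc (HG2L7.5c1) cells, 4000/well, were preincubated 5 h at 37C, exposed to compound in qHTS format for 24 hr at 37C, then given CellTiter-Fluor for 30 min; viability was read as fluorescence in the reporter wells.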

The target of assay [4] is Peroxisome proliferator-activated receptor gamma (Homo sapiens) (UniProt P37231). Description: qHTS assay to identify small molecule agonists of the peroxisome proliferator-activated receptor gamma (PPARg) signaling pathway (AID 743094; active means well fitted activation curve with a large enough effect in the signal ratio in the repeat runs, not every such curve was filed as active; the % refers to the signal ratio). The essentials: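 Fluorescence-based beta-lactamase readout in HEK293H PPARg UAS-bla cells after 17 h compound exposure (37C) and 1 h B/G FRET substrate incubation at room temperature.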

The nature of assay [5]: qHTS assay to identify small molecule antagonists of the peroxisome proliferator-activated receptor gamma (PPARg) signaling pathway - cell viability counter screen (AID 743194). Further: nearly all actives have a fitted effect of over 55% in size. In outline:
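PPARg-UAS-bla HEK293H cells were plated, rested 5 h at 37 C, then treated with compounds plus rosiglitazone (50 nM final) for 17 h at 37 C; viability was then read by CellTiter-Glo luminescence after 30 min at room temperature.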

Assay [6] in a line: qHTS assay for small molecule agonists of the antioxidant response element (ARE) signaling pathway (AID 743202; active means well fitted activation curve with a large enough effect in the signal ratio in the repeat runs, not every such curve was filed as active; the % refers to the signal ratio; further: potency means the concentration at half of the fitted maximal effect). In outline: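 Following a 16 h, 37 C exposure of reporter HepG2 cells (ARE-driven beta-lactamase, 2,000 cells/well) to compounds, FRET substrate was applied for 2 h at room temperature and fluorescence intensity recorded.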
Assay [7] is described as follows: qHTS assay for small molecule agonists of the antioxidant response element (ARE) signaling pathway - cell viability counter screen (AID 743203; calls by dose curve; further: nearly all actives have a fitted effect of over 55% in size). In outline: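 Parallel cytotoxicity read-out for the ARE-bla screen: HepG2 reporter cells, 16 hrs with compounds, then CellTiter-Glo luminescence.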
A short description of assay [8]: qHTS assay for small molecule activators of the heat shock response signaling pathway - cell viability counter screen (AID 743209). Further: nearly all actives have a fitted effect of over 50% in size. The essentials:
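To flag cytotoxic compounds, HSE-bla HeLa cells plated at 1500 cells/well were dosed for 5 h at 37 C, followed by the reporter FRET read and then CellTiter-Glo, with luminescence recorded 30 min after reagent addition.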

Assay [9] in a line: qHTS assay for small molecule activators of the heat shock response signaling pathway (AID 743210; active means well fitted activation curve with a large enough effect in the signal ratio in the repeat runs, with a control signal flat, not every such curve was filed as active; the % refers to the signal ratio; further: series mostly up to about 63 µM). The essentials:
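Heat shock element–beta-lactamase HeLa reporter cells; qHTS with compounds for 5 h at 37 C; detection by FRET substrate fluorescence after 2.5 h at RT.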

Assay [10] has as its target Peroxisome proliferator-activated receptor delta (Homo sapiens) (UniProt Q03181). Description: qHTS assay to identify small molecule agonists of the peroxisome proliferator-activated receptor delta (PPARd) signaling pathway (AID 743212; calls by dose curve). The essentials: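 Beta-lactamase reporter read by fluorescence (LiveBLAzer B/G FRET, 2 h, room temperature). Test agents, in DMSO, incubated at 37 C with PPARd-bla HEK293H cells.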

Assay [11] can be described thus: qHTS assay to identify small molecule antagonists of the peroxisome proliferator-activated receptor delta (PPARd) signaling pathway - cell viability counter screen (AID 743213). Further: nearly all actives have a fitted effect of over 50% in size. In outline: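 PPARd-bla HEK293H cells (3000/well) got compound plus 300 nM L165041 agonist for 17 h at 37 C. Viability in the same wells came from CellTiter-Glo luminescence after 30 min at room temperature.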

Assay [12] has as its target Peroxisome proliferator-activated receptor delta (Homo sapiens) (UniProt Q03181). Nature of the assay: qHTS assay to identify small molecule antagonists of the peroxisome proliferator-activated receptor delta (PPARd) signaling pathway (AID 743215; active means well fitted inhibition curve with a large enough effect in the signal ratio in the repeat runs, not every such curve was filed as active; the % refers to the signal ratio;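 further: cells stimulated with agonist L165041 at 300 nM final during compound exposure; series mostly up to about 62 µM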). The essentials:
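Screen format: qHTS, antagonist mode. HEK293H PPARd-bla cells received compound and 300 nM L165041 (final), 17 h, 37 C. Beta-lactamase detected via FRET substrate fluorescence, 2 h, room temperature.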

The nature of assay [13]: qHTS assay to identify small molecule agonists of the farnesoid-X-receptor (FXR) signaling pathway - cell viability counter screen (AID 743218). Further: nearly all actives have a fitted effect of over 45% in size. Further: potency means the concentration at half of the fitted maximal effect. The essentials: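 Same-well cytotoxicity check on FXR-UAS-bla HEK 293T cells: 5 h attachment, 16 h compound at 37 C, CellTiter-Glo luminescence read at room temperature after 30 min.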
Assay [14] is described as follows: qHTS assay to identify small molecule antagonists of the farnesoid-X-receptor (FXR) signaling pathway - cell viability counter screen (AID 743221; active means well fitted cell-killing curve with a large enough effect in the repeat runs, not every such curve was filed as active; further: nearly all actives have a fitted effect of over 50% in size). The essentials:
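Luminescence from CellTiter-Glo measures cytotoxicity in GeneBLAzer FXR-UAS-bla HEK 293T cells. Cells were exposed to compounds with 50 uM chenodeoxycholic acid (final) for 16 h at 37 C, in wells also used for the reporter readout.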

In assay [15] the target is Vitamin D3 receptor (Homo sapiens) (UniProt P11473). Description: qHTS assay to identify small molecule agonists of the vitamin D receptor (VDR) signaling pathway (AID 743222; calls by dose curve). The essentials: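 Using LiveBLAzer B/G FRET detection, agonism was scored in VDR-bla cells exposed overnight (16 h, 37C) to DMSO-dissolved compounds; substrate incubation was 2 h at room temperature.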

The target is the same in assay [16]. Nature of the assay: qHTS assay to identify small molecule antagonists of the vitamin D receptor (VDR) signaling pathway (AID 743223; active means well fitted inhibition curve with a large enough effect in the signal ratio in the repeat runs, not every such curve was filed as active; the % refers to the signal ratio). The essentials:
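Antagonist mode uses 1alpha,25-dihydroxyvitamin D3 at 3 nM final as stimulus. VDR-bla cells receive compounds in DMSO, incubate 16 h at 37C, then a beta-lactamase FRET substrate for 2 h at room temperature before fluorescence measurement.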

Assay [17] addresses Peroxisome proliferator-activated receptor gamma (Homo sapiens) (UniProt P37231). Nature of the assay: qHTS assay to identify small molecule antagonists of the peroxisome proliferator-activated receptor gamma (PPARg) signaling pathway (AID 743191; calls by dose curve; further: series mostly up to about 63 µM; nearly all actives have a fitted effect of over 30% in size). The essentials: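 GeneBLAzer PPARg UAS-bla HEK293H cells carrying a UAS-driven beta-lactamase reporter were plated at 3000 cells/well, preincubated 5 h at 37C, then given compound for 17 h at 37C; LiveBLAzer B/G FRET substrate was read after 1 h at room temperature.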

The target in assay [18] is Bile acid receptor (Homo sapiens) (UniProt Q96RI1). Nature of the assay: qHTS assay to identify small molecule agonists of the farnesoid-X-receptor (FXR) signaling pathway (AID 743220; active means well fitted activation curve with a large enough effect in the signal ratio in the repeat runs, not every such curve was filed as active; the % refers to the signal ratio; further: potency means the concentration at half of the fitted maximal effect). The essentials: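 FXR-UAS-bla HEK 293T cells carrying a UAS-driven beta-lactamase reporter were plated for 5 h at 37C/5% CO2, then exposed to DMSO-dissolved Tox21 10K compounds for 16 h at 37C. A LiveBLAzer B/G FRET substrate was loaded for 2 h at room temperature before fluorescence reading.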

Assay [19] in a line: qHTS assay to identify small molecule agonists of the peroxisome proliferator-activated receptor delta (PPARd) signaling pathway - cell viability counter screen (AID 743211). Further: nearly all actives have a fitted effect of over 55% in size. In outline: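 HEK293H PPARd-bla, 3000 cells/well; 5 h preincubation 37C/5% CO2; cpd in DMSO, 17 h 37C; B/G FRET substrate 2 h RT; CellTiter-Glo 30 min RT, luminescence.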

Sequence of Peroxisome proliferator-activated receptor delta (Homo sapiens) (Q03181 whole entry, looked up): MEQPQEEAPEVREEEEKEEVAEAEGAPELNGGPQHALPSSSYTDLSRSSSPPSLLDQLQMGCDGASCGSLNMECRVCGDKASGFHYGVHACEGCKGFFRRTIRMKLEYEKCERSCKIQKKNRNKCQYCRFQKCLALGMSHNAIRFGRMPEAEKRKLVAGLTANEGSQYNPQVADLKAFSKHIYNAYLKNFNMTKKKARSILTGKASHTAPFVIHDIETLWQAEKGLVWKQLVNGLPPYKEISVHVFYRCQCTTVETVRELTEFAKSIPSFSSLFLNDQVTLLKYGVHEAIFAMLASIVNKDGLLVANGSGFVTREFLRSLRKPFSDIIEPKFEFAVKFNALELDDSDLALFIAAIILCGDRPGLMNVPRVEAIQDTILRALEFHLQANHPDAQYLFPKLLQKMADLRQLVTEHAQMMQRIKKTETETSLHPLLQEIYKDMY
Sequence of Peroxisome proliferator-activated receptor gamma (Homo sapiens) (P37231 whole entry, looked up): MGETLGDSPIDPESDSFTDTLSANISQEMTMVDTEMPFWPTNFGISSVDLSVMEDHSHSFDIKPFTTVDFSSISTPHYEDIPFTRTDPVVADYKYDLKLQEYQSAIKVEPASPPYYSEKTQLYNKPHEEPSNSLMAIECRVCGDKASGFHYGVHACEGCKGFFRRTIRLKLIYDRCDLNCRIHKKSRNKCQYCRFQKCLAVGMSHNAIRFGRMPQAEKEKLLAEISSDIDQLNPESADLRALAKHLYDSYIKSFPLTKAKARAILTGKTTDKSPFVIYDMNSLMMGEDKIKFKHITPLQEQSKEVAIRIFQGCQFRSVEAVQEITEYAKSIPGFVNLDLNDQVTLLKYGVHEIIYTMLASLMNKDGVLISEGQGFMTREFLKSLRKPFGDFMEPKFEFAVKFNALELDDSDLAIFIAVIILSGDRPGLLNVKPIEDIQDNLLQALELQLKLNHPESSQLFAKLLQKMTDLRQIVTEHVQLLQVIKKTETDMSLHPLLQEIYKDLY
Sequence of Aryl hydrocarbon receptor (Homo sapiens) (P35869 whole entry, looked up): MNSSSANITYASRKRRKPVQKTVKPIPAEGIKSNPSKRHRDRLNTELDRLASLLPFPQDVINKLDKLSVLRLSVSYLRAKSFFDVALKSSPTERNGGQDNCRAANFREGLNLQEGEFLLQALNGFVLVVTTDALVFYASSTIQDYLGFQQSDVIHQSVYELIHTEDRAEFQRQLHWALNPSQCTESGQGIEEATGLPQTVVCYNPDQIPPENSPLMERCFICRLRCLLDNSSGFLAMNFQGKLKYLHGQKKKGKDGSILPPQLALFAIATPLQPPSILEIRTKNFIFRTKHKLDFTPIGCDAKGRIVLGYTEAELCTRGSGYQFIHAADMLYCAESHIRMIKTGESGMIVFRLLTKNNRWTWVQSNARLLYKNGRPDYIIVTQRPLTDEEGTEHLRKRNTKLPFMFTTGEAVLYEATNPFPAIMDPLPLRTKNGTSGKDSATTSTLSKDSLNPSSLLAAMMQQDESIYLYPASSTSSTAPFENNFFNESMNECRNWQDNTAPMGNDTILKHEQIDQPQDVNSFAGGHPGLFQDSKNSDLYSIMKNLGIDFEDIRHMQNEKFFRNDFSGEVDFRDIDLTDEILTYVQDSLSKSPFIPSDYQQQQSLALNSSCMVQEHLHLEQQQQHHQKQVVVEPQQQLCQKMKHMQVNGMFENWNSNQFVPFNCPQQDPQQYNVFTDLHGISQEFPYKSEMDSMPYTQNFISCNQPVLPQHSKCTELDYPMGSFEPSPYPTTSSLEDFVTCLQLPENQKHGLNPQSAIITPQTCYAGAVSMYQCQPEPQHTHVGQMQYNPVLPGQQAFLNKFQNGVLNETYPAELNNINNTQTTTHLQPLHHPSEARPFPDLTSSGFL
Sequence of Vitamin D3 receptor (Homo sapiens) (P11473 whole entry, looked up): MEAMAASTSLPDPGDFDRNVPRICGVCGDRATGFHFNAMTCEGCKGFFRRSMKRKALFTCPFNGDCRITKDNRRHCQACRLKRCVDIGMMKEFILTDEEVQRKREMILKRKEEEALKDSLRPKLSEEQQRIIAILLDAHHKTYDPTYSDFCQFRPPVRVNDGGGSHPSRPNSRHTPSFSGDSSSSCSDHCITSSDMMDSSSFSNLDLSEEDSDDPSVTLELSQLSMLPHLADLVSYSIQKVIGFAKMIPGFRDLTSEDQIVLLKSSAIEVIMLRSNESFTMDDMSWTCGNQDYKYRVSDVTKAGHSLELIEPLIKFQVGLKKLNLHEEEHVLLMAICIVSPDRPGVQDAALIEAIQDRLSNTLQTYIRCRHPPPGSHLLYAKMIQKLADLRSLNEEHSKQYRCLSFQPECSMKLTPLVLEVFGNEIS
Sequence of Bile acid receptor (Homo sapiens) (Q96RI1 whole entry, looked up): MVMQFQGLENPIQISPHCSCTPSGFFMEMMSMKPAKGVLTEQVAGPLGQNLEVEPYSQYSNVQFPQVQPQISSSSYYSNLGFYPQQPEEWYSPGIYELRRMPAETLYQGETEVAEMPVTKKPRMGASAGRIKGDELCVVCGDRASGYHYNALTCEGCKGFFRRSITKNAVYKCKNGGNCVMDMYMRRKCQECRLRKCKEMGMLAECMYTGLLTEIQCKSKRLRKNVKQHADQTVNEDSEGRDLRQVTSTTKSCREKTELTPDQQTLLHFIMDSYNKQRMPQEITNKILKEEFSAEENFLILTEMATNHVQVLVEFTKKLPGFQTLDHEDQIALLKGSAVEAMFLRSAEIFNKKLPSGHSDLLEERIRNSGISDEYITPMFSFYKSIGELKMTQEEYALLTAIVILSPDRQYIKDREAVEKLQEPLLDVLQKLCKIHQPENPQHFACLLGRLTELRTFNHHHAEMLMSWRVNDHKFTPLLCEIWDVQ

As to `CC(C)(C)OCC1CO1` (stereo unspecified), the Potency entry in assay [1], in assay [2], in [3], in assay [4], in [5] and in assay [6] was “inactive” in each case. Moreover, the Potency result in assay [7], in [8], in assay [9], in assay [10], in assay [11] and in assay [12] was “inactive” in each case. Moreover, the Potency entry in [13], in assay [14] and in assay [15] was “inactive” throughout. In addition, the outcome in assay [16] was inactive.
Consider `CO[C@@H]1[C@H](OC(=O)/C=C/C=C/C=C/C=C/C(=O)O)CC[C@]2(CO2)[C@H]1[C@@]1(C)O[C@@H]1CC=C(C)C`, for which the Potency entry in [1], in assay [2], in assay [3], in assay [4], in [5] and in [7] was “inactive” each time. In addition, the Potency entry in [8], in assay [10], in assay [12] and in [15] was “inactive” in each case. For the same compound, the Potency was 24.3 µM (active) in assay [6] and 1.95 µM (active) in assay [13]. Also, the outcome in [16] was inactive.
Turning to `C[C@H](CCC(=O)O)[C@H]1CC[C@H]2[C@@H]3CC[C@@H]4C[C@H](O)CC[C@]4(C)[C@H]3C[C@H](O)[C@]12C`, the Potency result in assay [1], in assay [2], in assay [3], in [4], in [17] and in assay [7] was “inactive” each time. The Potency entry in assay [9] is “inactive”. Besides, in assay [18], the Potency was 49.1 µM (active).
Regarding `C=CC1CC2C=CC1C2` (stereo unspecified), the Potency entry in [1], in [2], in [3], in assay [4], in assay [5] and in [6] was “inactive” each time. In addition, the Potency entry in assay [7], in assay [8], in [9], in assay [19], in assay [10] and in assay [14] was “inactive” each time. The Potency result in assay [15] was “inactive”. Besides, in [16], the compound was classed as inactive.
Regarding `CCCn1cnc2c1c(=O)n(CCCCC(C)=O)c(=O)n2C`, the Potency result in [1], in [2], in assay [3], in assay [4], in assay [5] and in assay [6] was “inactive” in each case. The Potency result in assay [7], in assay [8], in [9], in assay [19], in assay [11] and in assay [12] was “inactive” throughout. Moreover, the Potency entry in assay [13], in [18], in [14] and in [15] was “inactive” in each case. Further, in assay [16], the compound was classed as inactive.
As to `CC[N+](C)(CC)CCOC(=O)C(O)(c1ccccc1)C1CCCCC1` (stereo unspecified), the Potency result in assay [1], in [2], in assay [3], in [4], in assay [5] and in [6] was “inactive” in each case. Moreover, the Potency entry in assay [7], in [8], in assay [9], in [19], in assay [11] and in assay [15] was “inactive” each time. The outcome in [16] was inactive.
For the compound `Nc1ccc(N)c2c1C(=O)c1ccccc1C2=O`, the Potency in [1] is 17.2 µM (active); in [2], 6.11 µM (active); in [3], 21.7 µM (active). In addition, the Potency result in [4], in assay [5], in assay [7], in [8], in assay [9] and in assay [19] was “inactive” in each case. For the same compound, the Potency result in assay [10], in assay [11], in assay [12], in assay [14] and in [15] was “inactive” in each case. Further, in assay [16], the result was inactive.
